Results on 4 compounds are retold here after PubChem BioAssay.

Active and inactive are the calls of the source. Unless noted, no rule for the calls is given here.

The test system of test [1] is Wnt5a (protein binding on small-molecule microarray). Kind of test: Wnt5a binders on small-molecule microarray, primary screen, biophysical, 635/667 nm fluorescence (AID 1142).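 Also: fluorescence read at 667 nm with signal to noise per printed feature.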 The note with it: 635 nm fluorescence, higher = more signal.
The nature of test [2]: cell viability in Huh7 cells, primary screen, cytotoxicity control for HCV replication inhibitor project, CellTiter-Glo luminescence, basal, 48 h (AID 1143).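 Also: Huh7 hepatoma cells carrying a hepatitis C replication reporter with no stimulus; test concentration not given here.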 The following applies: Huh7 HCV replicon, higher = more signal, called active from +8 up or from −8 down.
The nature of test [3]: P. aeruginosa biofilm formation inhibitors, primary screen, PAO1 strain, BacTiter-Glo luminescence, LB-PBS (AID 1144). The following applies: 12 h, higher = more signal.
Test [4] can be described thus: CREB reporter modulators without forskolin, primary screen, cell-based, PC12, CRE-LacZ reporter, unstimulated (AID 1145). The following applies: no forskolin, luminescence, 4.5 h, higher = more signal, called active from +8 up or from −8 down.
A short description of test [5]: CREB reporter modulators under forskolin, primary screen, cell-based, PC12, CRE-LacZ reporter, forskolin-stimulated (AID 1146).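 Also: PC12 cells with 6xCRE LacZ reporter stimulated by forskolin 10 µM; beta-galactosidase reporter signal reflecting CREB driven transcription.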 The note with it: luminescence, 4.5 h, higher = more signal, called active from +8 up or from −8 down.
Test [6] addresses Streptavidin (Streptomyces avidinii) (UniProt P22629). Nature of the test: streptavidin binders on small-molecule microarray, primary screen, artefact control for SMM compound annotation, biophysical, 635/667 nm fluorescence (AID 1147).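 Also: signal reflects streptavidin binding to arrayed compounds as a control protein.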 The note with it: streptavidin binding, higher = more signal.
A short description of test [7]: small-molecule binders of probe aInhba, primary screen, biochemical, small-molecule microarray, 635/667 nm fluorescence (AID 1148).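 Also: score merges 667nm spot fluorescence with signal-to-noise for antibody binding to printed compounds.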 The following applies: higher = more signal.
The target of test [8] is Torsin-1A (Homo sapiens) (UniProt O14656). Nature of the test: torsin A binders from cell lysate, primary screen, small-molecule microarray, wild-type, 635/667 nm (AID 1149). The note with it: COS7 hTOR1A-WT lysate, 635 nm fluorescence, higher = more signal.
The target is the same in test [9]. Kind of test: small-molecule binders of mutant TOR1A in lysate, primary screen, cell lysate, small-molecule microarray, COS7 lysate, 635/667 nm fluorescence (AID 1150).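 Also: score pools 667 nm emission and signal to noise measuring lysate protein binding.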 The following applies: COS7 hTOR1A mutant lysate, 635 nm fluorescence, higher = more signal.
Test [10] concerns Sonic hedgehog protein (Shh). Kind of test: small-molecule binders of Shh protein, primary screen, biochemical, small-molecule microarray, 635/667 nm fluorescence (AID 1151).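 Also: Shh protein binding to compounds spotted on small-molecule microarray slides; score combines spot fluorescence intensity with signal-to-noise across triplicate slides.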 The note with it: small-molecule microarray binding, 635 nm fluorescence; higher = more signal.
The nature of test [11]: E. coli DRC41 culture turbidity changes, primary screen, E. coli filamentation inducer project, strain DRC41, OD650, 48 h (AID 1152).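 Also: E. coli MC1000 strain DRC41 lacking acrAB efflux pump and sulA.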 The following applies: E. coli DRC41 (acrAB sulA), higher = more signal, called active from +8 up or from −8 down.
Test [12] in a line: small-molecule binders of probe aLefty1, primary screen, biochemical, small-molecule microarray, 635/667 nm fluorescence (AID 1153).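 Also: score merges spot fluorescence with signal-to-noise ratio from the scanned slide images.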 The note with it: higher = more signal.
The nature of test [13]: PSAC antagonists in infected red cells, primary screen, cell-based, P. falciparum Indochina, OD700, 1 h (AID 1154). The following applies: P. falciparum Indochina infected RBC osmotic lysis, higher = more signal, called active from +8 up or from −8 down.
Test [14] is described as follows: PSAC antagonists in infected red cells, primary screen, cell-based, P. falciparum Indochina, OD700, 2 h (AID 1155).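 Also: lysis reports solute entry through the parasite surface anion channel PSAC; channel blockers reduce lysis of infected cells.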 The note with it: P. falciparum Indochina infected erythrocytes, osmotic lysis OD700; higher = more signal, called active from +8 up or from −8 down.
Test [15] is described as follows: osmotic lysis modulators in infected erythrocytes, primary screen, PSAC antagonist project, cell-based, P. falciparum Indochina, OD700, 3 h (AID 1156). The following applies: higher = more signal, called active from +8 up or from −8 down.
The nature of test [16]: PSAC antagonists in infected red cells, primary screen, cell-based, P. falciparum Indochina, OD700, 18 h (AID 1157). The following applies: P. falciparum Indochina infected erythrocytes, osmotic lysis OD700, 18 h; higher = more signal, called active from +8 up or from −8 down.
A short description of test [17]: modulators of S6 phosphorylation in cells, primary screen, cell-based, A549, cytoblot, luminescence, serum-stimulated (AID 1158).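 Also: serum-stimulated A549 lung adenocarcinoma cells; signal is phosphorylated S6 detected by cytoblot immunostaining with HRP secondary.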 The following applies: A549 phospho-S6 cytoblot, 5 h, higher = more signal.
Test [18] concerns the target NADPH oxidase 2 (Homo sapiens) (UniProt P04839). Nature of the test: NOX2-dependent H2O2 signal modulators, primary screen, NOX inhibitor project, cell-based, HEK293-NOX2, PMA-stimulated, Amplex Red fluorescence (AID 1159). Also: test concentration not given here. The following applies: 45 min, higher = more signal, called active from +8 up or from −8 down.
Test [19] has as its target NADPH oxidase 4 (Homo sapiens) (UniProt Q9NPH5). Nature of the test: NOX4-dependent H2O2 signal modulators, primary screen, NOX inhibitor project, cell-based, HEK293-NOX4, tetracycline-induced, Amplex Red fluorescence (AID 1160). The note with it: 45 min, higher = more signal, called active from +8 up or from −8 down.
Test [20] concerns the target NADPH oxidase 5 (Homo sapiens) (UniProt Q96PH1). Kind of test: NOX5-dependent H2O2 signal modulators, primary screen, NOX inhibitor project, cell-based, HEK293-NOX5, Amplex Red fluorescence (AID 1161). The following applies: HEK293-NOX5, ionomycin, 45 min, higher = more signal.

Chain of NADPH oxidase 5 (Homo sapiens) (Q96PH1 whole entry, looked up): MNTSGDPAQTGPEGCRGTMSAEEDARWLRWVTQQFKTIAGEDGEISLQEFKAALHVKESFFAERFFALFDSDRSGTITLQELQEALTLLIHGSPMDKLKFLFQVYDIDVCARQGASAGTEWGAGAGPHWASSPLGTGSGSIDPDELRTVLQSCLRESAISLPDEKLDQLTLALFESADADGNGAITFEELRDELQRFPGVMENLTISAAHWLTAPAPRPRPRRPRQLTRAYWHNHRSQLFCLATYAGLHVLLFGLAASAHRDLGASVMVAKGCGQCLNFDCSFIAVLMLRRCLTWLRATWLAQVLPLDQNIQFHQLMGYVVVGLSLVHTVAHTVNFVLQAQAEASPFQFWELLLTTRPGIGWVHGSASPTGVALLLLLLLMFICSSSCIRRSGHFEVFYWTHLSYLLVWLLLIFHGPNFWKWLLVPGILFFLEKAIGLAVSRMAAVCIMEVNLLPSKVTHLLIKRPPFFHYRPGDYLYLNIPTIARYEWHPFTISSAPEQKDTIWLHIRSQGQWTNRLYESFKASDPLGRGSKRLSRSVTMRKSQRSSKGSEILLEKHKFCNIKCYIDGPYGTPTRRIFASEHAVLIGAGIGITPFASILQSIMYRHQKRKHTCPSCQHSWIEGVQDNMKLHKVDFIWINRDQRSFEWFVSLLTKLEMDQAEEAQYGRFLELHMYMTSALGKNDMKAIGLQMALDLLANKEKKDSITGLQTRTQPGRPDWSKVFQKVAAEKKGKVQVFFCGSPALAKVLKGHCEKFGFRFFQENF
Chain of NADPH oxidase 2 (Homo sapiens) (P04839 whole entry, looked up): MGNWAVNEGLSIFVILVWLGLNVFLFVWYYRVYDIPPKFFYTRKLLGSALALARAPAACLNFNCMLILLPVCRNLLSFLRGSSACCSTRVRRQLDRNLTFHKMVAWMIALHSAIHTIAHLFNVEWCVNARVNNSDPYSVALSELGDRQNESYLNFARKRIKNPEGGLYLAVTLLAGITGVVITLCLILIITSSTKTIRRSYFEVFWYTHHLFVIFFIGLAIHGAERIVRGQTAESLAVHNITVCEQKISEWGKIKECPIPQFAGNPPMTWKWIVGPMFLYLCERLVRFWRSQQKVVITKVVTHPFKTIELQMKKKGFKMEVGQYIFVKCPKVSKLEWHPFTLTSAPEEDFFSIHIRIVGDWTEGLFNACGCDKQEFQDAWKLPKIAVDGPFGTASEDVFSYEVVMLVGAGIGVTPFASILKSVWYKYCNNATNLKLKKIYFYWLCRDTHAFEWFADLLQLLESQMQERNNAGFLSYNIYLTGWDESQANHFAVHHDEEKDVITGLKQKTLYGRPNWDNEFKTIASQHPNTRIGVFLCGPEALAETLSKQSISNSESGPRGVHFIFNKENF
Chain of Streptavidin (Streptomyces avidinii) (P22629 whole entry, looked up): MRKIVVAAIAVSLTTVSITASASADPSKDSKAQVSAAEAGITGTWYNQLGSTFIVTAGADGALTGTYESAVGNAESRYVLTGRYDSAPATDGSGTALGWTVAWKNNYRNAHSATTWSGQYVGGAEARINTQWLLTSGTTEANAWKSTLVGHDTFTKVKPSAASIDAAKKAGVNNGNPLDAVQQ
Chain of NADPH oxidase 4 (Homo sapiens) (Q9NPH5 whole entry, looked up): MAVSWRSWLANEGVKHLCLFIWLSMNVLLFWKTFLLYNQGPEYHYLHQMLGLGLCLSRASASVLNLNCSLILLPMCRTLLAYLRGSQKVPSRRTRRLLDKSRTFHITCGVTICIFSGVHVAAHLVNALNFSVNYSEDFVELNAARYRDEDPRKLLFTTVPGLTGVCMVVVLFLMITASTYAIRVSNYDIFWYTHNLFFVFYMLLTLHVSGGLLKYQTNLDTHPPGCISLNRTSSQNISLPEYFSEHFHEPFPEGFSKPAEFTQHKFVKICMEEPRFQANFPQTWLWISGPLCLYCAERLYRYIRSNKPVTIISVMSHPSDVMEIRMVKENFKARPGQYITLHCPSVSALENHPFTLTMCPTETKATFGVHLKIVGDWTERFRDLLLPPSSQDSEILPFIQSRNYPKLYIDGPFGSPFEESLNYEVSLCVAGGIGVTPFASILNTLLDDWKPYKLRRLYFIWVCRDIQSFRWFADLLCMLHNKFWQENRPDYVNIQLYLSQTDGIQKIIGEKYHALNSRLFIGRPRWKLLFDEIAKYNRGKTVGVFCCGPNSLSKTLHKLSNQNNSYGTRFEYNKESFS
Chain of Torsin-1A (Homo sapiens) (O14656 whole entry, looked up): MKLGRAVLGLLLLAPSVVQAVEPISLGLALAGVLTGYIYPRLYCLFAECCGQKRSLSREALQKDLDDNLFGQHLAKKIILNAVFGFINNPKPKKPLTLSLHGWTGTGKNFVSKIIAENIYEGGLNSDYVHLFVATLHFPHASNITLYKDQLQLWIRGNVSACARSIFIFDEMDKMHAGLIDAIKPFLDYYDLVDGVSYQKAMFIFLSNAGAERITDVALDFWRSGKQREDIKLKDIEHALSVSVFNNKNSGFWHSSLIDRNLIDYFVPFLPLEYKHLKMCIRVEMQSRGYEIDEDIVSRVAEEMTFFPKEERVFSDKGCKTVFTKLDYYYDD

Take `COc1ccc([Si](C)(C)[C@@H]2[C@@H](CCO)O[C@]3(C(=O)N(Cc4ccc(N5CCCCC5=O)cc4)c4ccccc43)[C@H]2C)cc1`: the composite z-score in test [1] is 0.123; in [6], 0.269; in test [7] it was -0.0471; in the test with Torsin-1A (Homo sapiens) [8] it was 0.0458; with Torsin-1A (Homo sapiens) [9], 0.342; in test [10] it was 1.72. The composite z-score in test [12] worked out at 0.145. Moreover, the z-score is -7.34 (inactive) in [2]; -0.701 (inactive) in test [3]; 8.03 (active) in test [4]; -1.2 (inactive) in test [5]; 0.968 (inactive) in test [11]; 26 (active) in [13]. The z-score in [14] is 21.8 (active); in test [15] it was 0.892 (inactive); in test [16] it was 2.63 (inactive); in test [17], 0.703; in test [18] it was 0.381 (inactive); in [19] it was 0.706 (inactive). Besides, the z-score in test [20] was found to be 2.1.

In the case of `C=CCC(OC(C)=O)[C@@H]1[C@@H](N(Cc2ccc(-c3cccc(C(F)(F)F)c3)o2)C(=O)c2ccc(C)cc2)c2cc(OCCCO)ccc2N1C(=O)c1ccc2ccccc2c1` (stereo not given in full), the composite z-score was 0.0344 in test [1]; 0.203 in test [6]; -0.024 in [7]; -0.361 with Torsin-1A (Homo sapiens) [8]; -0.0628 in the test with Torsin-1A (Homo sapiens) [9]; 0.772 in test [10]. Besides, the composite z-score in test [12] was -0.147. Also, the z-score in [2] was -0.478 (inactive); in test [3], -1.39 (inactive); in [4], -0.519 (inactive); in test [5] it was 0.291 (inactive); in test [11], 1.86 (inactive); in test [13], 2.37 (inactive). The z-score in test [14] is -0.0931 (inactive); in test [15], 0.0854 (inactive); in test [16], -0.109 (inactive); in [17], -0.494; in test [18] it was -0.401 (inactive); in test [19] it was 0.713 (inactive). Also, in test [20], the z-score stood at 1.79.

Regarding `O=C1C2C=CC(C(O)c3ccc(F)cc3)N(n3cnnc3)C2C(=O)N1Cc1ccccc1` (stereo not given), the composite z-score was -0.0707 in test [1]; -0.0183 in test [6]; 0.0383 in test [7]; -0.216 with Torsin-1A (Homo sapiens) [8]; 0.461 with Torsin-1A (Homo sapiens) [9]; -0.428 in [10]. The composite z-score in test [12] came out at 0.041. Besides, the z-score was -3.57 (inactive) in test [2]; -0.488 (inactive) in test [3]; -0.527 (inactive) in test [4]; -0.0197 (inactive) in test [5]; -0.792 (inactive) in test [11]; 0.138 (inactive) in test [13]. Besides, the z-score in [14] was -0.995 (inactive); in test [15] it was 0.987 (inactive); in [16] it was -2.02 (inactive); in test [17] it was 1.2; in test [18], -3.1 (inactive); in test [19] it was -1.12 (inactive). Moreover, the z-score in [20] is -4.43.

For `O=C1OCC=C[C@H]2OC34C=CCN(c5ccc(Cl)cc5)C(=O)[C@H]3N(CCO)C(=O)[C@@H]4[C@@H]12` (stereo not given in full), the composite z-score in test [1] is -0.649; in test [6], -1.02; in test [7], -0.26; with Torsin-1A (Homo sapiens) [8], -0.846; in the test with Torsin-1A (Homo sapiens) [9] it was -1.84; in test [10], -0.889. For the same compound, the composite z-score in [12] is -0.147. For the same compound, the z-score is 0.168 (inactive) in test [2]; 3.17 (inactive) in test [3]; 0.601 (inactive) in test [4]; -0.663 (inactive) in [5]; -0.367 (inactive) in [11]; 0.506 (inactive) in test [13]. The z-score in test [14] is 0.0971 (inactive); in test [15], 0.111 (inactive); in test [16] it was 0.403 (inactive); in test [17], -0.677; in test [18], 1.12 (inactive); in [19], 0.908 (inactive). The z-score in [20] is 1.31.
